Screens from PubChem.
BAZ2B block: qHTS Assay for Inhibitors of BAZ2B; Bromodomain adjacent to zinc finger domain protein 2B (Homo sapiens), Q9UIF8; AlphaScreen BAZ2B-H3K14Ac peptide displacement; Potency, µM (titrated, usually from 114 µM), inactives show at the highest dose activity change, negative = inhibition, hits mostly inhibitors; actives 4.4% (n = 360,000); AID 504333, 2011; also: % is scaled to controls: 0 for no effect and ±100 for the full control effect; nearly all actives have a fitted effect of over 60% in size
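Compounds, titrated to a top concentration of 110 uM, were incubated 30 min at room temperature with preformed BAZ2B/acetyl-K14 H3 peptide complex (50 nM each). Proximity signal was measured by AlphaScreen after 20 min with beads.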
G9a inh: qHTS Assay for Inhibitors of Histone Lysine Methyltransferase G9a. Histone-lysine N-methyltransferase EHMT2 (Homo sapiens), Q96KQ7. G9a H3K9 monomethylation, AlphaScreen, 2 h. Potency, µM (top dose mostly 102 µM), inactives show at the top dose activity, negative = inhibition, actives largely listed as inhibitors. actives 8.8% (n = 350,000); also: % is scaled to controls: 0 for no effect and ±100 for the full control effect; nearly all actives have a fitted effect of over 75% in size
Target sequence (Q96KQ7 913-1193 limits assumed): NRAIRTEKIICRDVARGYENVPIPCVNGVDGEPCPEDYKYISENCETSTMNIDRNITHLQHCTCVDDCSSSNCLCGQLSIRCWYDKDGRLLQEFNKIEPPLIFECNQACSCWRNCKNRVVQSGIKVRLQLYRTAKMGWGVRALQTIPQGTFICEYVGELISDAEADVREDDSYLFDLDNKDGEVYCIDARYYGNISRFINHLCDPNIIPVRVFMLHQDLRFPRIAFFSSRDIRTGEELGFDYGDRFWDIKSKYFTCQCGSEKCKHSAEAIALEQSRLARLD
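Chemiluminescent proximity detection of H3K9 monomethylation, read after 10 min bead incubation in the dark. Reaction: 20 nM G9a, 500 nM biotin-H3K9 peptide, 20 uM SAM cofactor, 2 h, room temperature, following 15 min enzyme-compound preincubation.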
HP1b chromo inh: HTS for Inhibitors of HP1-beta Chromodomain Interactions with Methylated Histone Tails; AID 540317, 2011; AlphaScreen HP1-beta / biotin-H3K9me3 peptide binding; Potency, µM (top dose mostly 114 µM), for inactives: at the top dose activity change, negative = inhibition, hits mostly inhibitors; actives 0.56% (n = 390,000); also: nearly all actives have a fitted effect of over 70% in size
Target sequence (P83916 whole entry, looked up): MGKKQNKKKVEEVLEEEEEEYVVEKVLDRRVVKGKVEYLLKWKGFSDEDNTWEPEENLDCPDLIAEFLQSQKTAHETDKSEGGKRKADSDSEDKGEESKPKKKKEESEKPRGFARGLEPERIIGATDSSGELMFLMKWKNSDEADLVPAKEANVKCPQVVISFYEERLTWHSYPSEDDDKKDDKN
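AlphaScreen: HP1-beta (50 nM) preformed 30 min with biotin-H3(1-18)K9me3 peptide (50 nM) in PBS pH 7.4, 0.01% Tween-20. Compound added for 30 min at RT, then streptavidin donor/nickel chelate acceptor beads (10 ug/mL) for 30 min.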
JMJD2A Tudor: qHTS Assay for Inhibitors of JMJD2A-Tudor Domain; Potency, µM (top dose mostly 114 µM), without a hit: at the highest dose activity change, negative = inhibition, actives largely listed as inhibitors; AID 504339, 2011; AlphaScreen JMJD2A-Tudor / H3K4me3 peptide binding; actives 4.4% (n = 390,000); Lysine-specific demethylase 4A (Homo sapiens), O75164; also: % is scaled to controls: 0 for no effect and ±100 for the full control effect; nearly all actives have a fitted effect of over 50% in size
VDR inhibitor: Inhibitors of the vitamin D receptor (VDR): qHTS. Vitamin D3 receptor (Homo sapiens), P11473. actives 0.93% (n = 400,000). Potency, µM, for inactives: max response, negative = inhibition, hits mostly inhibitors. VDR-SRC2-3 peptide fluorescence polarization, 2 h; also: % is scaled to controls: 0 for no effect and ±100 for the full control effect
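VDR–SRC2-3 interaction, FP format. Cmpds 23 nl via pintool, brief spin, 2 h ambient incubation.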
PLK1 PBD block: qHTS for Inhibitors of PLK1-PDB (polo-like kinase 1 - polo-box domain): Primary Screen; Plk1 PBD binding of FITC phosphopeptide, fluorescence polarization; Potency, µM, for the others: max response, negative = inhibition, actives largely listed as inhibitors; actives 2.8% (n = 360,000); AID 720504, 2013; Serine/threonine-protein kinase PLK1 (Homo sapiens), P53350; also: series mostly up to about 57 µM; % is scaled to controls: 0 for no effect and ±100 for the full control effect; nearly all actives have a fitted effect of over 65% in size
* hit, by the source's call; ? = inconclusive; / = no result given; [ ] = remark or other dose. Only some compounds are listed: those with a hit (about 11% of all), similar ones and a draw of the others. Calls follow the shape of the dose curve; as a rule, active = well fitted curve in the direction sought with a large enough effect; inconclusive = small, poorly fitted or top-dose-only effect, or another doubt; inactive = no such curve, though single readings can be large; an effect the other way counts as inactive or inconclusive. Potency is read from the fitted curve at half-maximal effect.

SMILES	BAZ2B block	G9a inh	HP1b chromo inh	JMJD2A Tudor	VDR inhibitor	PLK1 PBD block
CCc1cccc(C)c1NC(=O)Cn1nnc(-c2nc(-c3ccccc3F)no2)c1N	56.2µM*	?	43.9%	-26.2%	9.8%	/
Cc1ccc(N(C)S(=O)(=O)c2cccc(C(=O)NNC(=O)c3ccncc3)c2)cc1	10.4%	6.8%[59 µM]	25.9%	-0.7%	12.3%	-18.3%
CC(C)c1ccc(CNn2cnnc2)cc1	-0.3%	-19.0%	26.5%	?	-14.8%	26.7µM*
Cc1ccc(CN2CCCn3nc(C(=O)NCCc4ccc(Cl)cc4)cc3C2=O)cc1	-33.2%	-3.4%[59 µM]	3.2%	-12.6%	1.2%	/
O=C(Oc1ccc(-c2cnc3ccccc3n2)cc1)c1cccc([N+](=O)[O-])c1	6.6%	8.91µM*	10.9%	-14.9%	-9.2%	-5.9%
COc1ccc(C(CNC(=O)COc2ccc(Cl)c(C)c2)N2CCOCC2)cc1 (stereo not given)	-12.4%	-23.7%[59 µM]	33.5%	-18.9%	-0.9%	/
Cc1nc(C)c(Oc2cccc(C(F)(F)F)c2)c(=O)[nH]1	4.2%	4.6%	-0.4%	-8.6%	5.0%	-11.2%
C=CCn1c(C)nnc1SCC(=O)Nc1cc(S(=O)(=O)N2CCCC2)ccc1Cl	0.3%	4.1%[0.501 µM]	34.6%	-7.6%	-6.1%	-1.2%
Cc1ccc(Cc2c(-c3ccc(F)cc3)nc3c(C)cc(Br)cn23)cc1	/	/	/	/	/	-26.0%
COc1ccc(CC(=O)NNC(=O)c2cccnc2)cc1OC	?	0.1%	39.1%	-3.4%	-4.4%	-4.1%
Nc1[nH]c2cc([N+](=O)[O-])ccc2c1-c1ccccn1	28.2µM*	44.7µM*	?	?	-12.0%	12.6%
CCOC(=O)N1CCC2(CC1)C(C#N)=C(N)Oc1c2c(C)nn1-c1cccc(Cl)c1	50.1µM*	?	-11.0%	?	-0.6%	?
O=C(NC1CCCCC1)c1ccc2[nH]c(=O)c(=O)[nH]c2c1	-6.8%[57.1 µM]	8.6%	39.7%	-12.1%	3.8%	-7.9%
CCS(=O)(=O)C1=NN2C(=N)/C(=C\c3ccc(OS(=O)(=O)c4ccccc4)c(OC)c3)C(=O)N=C2S1	56.2µM*	-5.5%[0.0925 µM]	/	/	/	/
COc1ccc(C2/C(=C(/O)c3ccc(S(=O)(=O)N4CCOCC4)cc3)C(=O)C(=O)N2CCN2CCOCC2)cc1 (stereo not given)	?	50.1µM*	-4.1%	-11.0%	2.6%	-4.1%
O=C1CCC/C1=C/Nc1ccc2c(c1)OCO2	?	?	23.6%	-4.2%	5.2%	0.3%
CC(C)COc1ccc(/C(O)=C2/C(=O)C(=O)N(CCN(C)C)C2c2ccncc2)cc1 (stereo not given)	-0.7%	?	19.4%	-23.3%	3.7%	-8.3%
CCCCn1c2ccc(F)cc2c2nnc(SCCN(CC)CC)nc21	-34.0%	-5.9%[59 µM]	16.4%	-4.9%	-0.5%	/
O=C(CN1CCCCCC1)N/N=C/c1ccc(Cl)c(Cl)c1	50.1µM*	12.6µM*	-24.5%	8.91µM*	-11.6%	0.4%
O=C(NC1CCN(C(=S)Nc2ccccc2)CC1)C1CCCCC1	9.0%	13.7%	-13.0%	-12.4%	-9.8%	-10.1%
O=C1OC(Nc2nc3ccccc3s2)c2ccccc21 (stereo not given)	-11.9%	50.1µM*	52.2%	3.2%	4.4%	?
O=C(Nc1nnc(CCN2CCOCC2)s1)c1ccccc1	7.2%	44.7µM*	-3.3%	2.1%	5.8%	?
CCN(CC)C(=O)CSc1nc(-c2ccc(C)cc2)nc2c1Cc1c(CO)cnc(C)c1O2	44.7µM*	14.1µM*	-1.5%	?	-3.8%	/
